Only some compounds are listed: those with a hit (about 2.5% of all), similar ones and a draw of the others.
PAX8 inh HTS: inhibitors of PAX8 transcriptional activity in RMG-I cells. RMG-I TPO-luciferase reporter, SteadyGlo, 24 h. inhibition, % at 12.6 µM. 360,000 compounds, 1.2% hits. AID 652154;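 active means mean replicate inhibition at least 60% with every replicate also reaching 60%; inconclusive means only one of the two criteria is met; inactive means mean below 60% and not all replicates reaching 60%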;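 further: luciferase light reporting Pax8 driven TPO promoter activity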
EWS-Fli inh: inhibitors of EWS/Fli oncoprotein transcriptional activity | inhibition, % at 12.6 µM | A673 NR0B1-luciferase reporter, viability-normalised | AID 651661 | 350,000 compounds, 0.67% hits;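 active means mean inhibition of at least 50% after viability correction, with every replicate also passing that limit; inconclusive means mean reaches 50% but only one of two replicates passes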;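 further: firefly luciferase signal divided by Alamar Blue viability fluorescence both relative to DMSO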
CFTR F508del cor: CFTR F508del correction in bronchial cells | activity (quench increase), % at 7.58 µM | AID 720511 | CFBE cells, YFP halide quenching; stimulated with forskolin plus potentiator P3; % fluorescence drop versus neutral controls | 350,000 compounds, 0.36% hits;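 active means mean added fluorescence quench of at least 8% versus neutral control, with both replicates also reaching 8%; inconclusive means only one of the mean or replicate conditions met; inactive means mean below 8% and not both replicates reaching 8%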;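 further: cells transiently co-express mutant CFTR-F508del with the halide-sensitive YFP; corrector assay measuring rescue of mutant channel to the surface after 24 h compound exposure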
GAA850 FXN act: increases GAA850 frataxin promoter reporter activity; HEK293 lucGAA850 FXN promoter luciferase reporter, 24 h; percent of 10 µM SAHA response; activation, % at 6 µM; 360,000 compounds, 0.56% hits; AID 540364;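 active means activation above the average of all compounds screened plus 3 SD, cutoff fixed separately per campaign, cut at about 7.5% in these data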
Env fusion inh: inhibitors of HIV Env-mediated cell fusion; HeLa-JRFL Env/CEM21 cell fusion, luciferase; inhibition, % at 12.3 µM; 360,000 compounds, 1.1% hits; AID 651610;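 active means mean replicate inhibition score of at least 50 and every replicate individually at or above 50; inconclusive means only one of the two criteria met; inactive means mean below 50 and not all replicates reaching 50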
A number is an active result; . = inactive; ? = inconclusive; / = no result given; [ ] = another dose, or the depositor's remark.

SMILES | PAX8 inh HTS | EWS-Fli inh | CFTR F508del cor | GAA850 FXN act | Env fusion inh
O=C(C1COc2ccccc2O1)N1CCCC1 (centres undefined) | / | / | / | . | .
C[C@H](CO)N1C[C@H](C)[C@@H](CN(C)Cc2ccc3c(c2)OCO3)Oc2ccc(NC(=O)Cn3cnnn3)cc2CC1=O | . | . | . | / | .
COCCNC(=O)C[C@H]1C[C@H]2c3cc(NC(=O)NC4CCCCC4)ccc3O[C@H]2[C@@H](CO)O1 | . | . | . | / | .
C[C@@H]1CN([C@@H](C)CO)S(=O)(=O)c2ccc(C#C[C@@H](C)O)cc2O[C@@H]1CN(C)C(=O)C1CCC1 | / | . | . | / | .
C[C@@H]1CN([C@H](C)CO)C(=O)c2cc(NS(=O)(=O)c3ccc(F)cc3)ccc2O[C@H]1CN(C)Cc1ccc(-c2ccccc2)cc1 | / | . | . | / | /
C[C@H](CO)N1C[C@H](C)[C@@H](CN(C)C(=O)NC2CCCCC2)OCCCC[C@H](C)Oc2ccc(NC(=O)Nc3ccccc3)cc2C1=O | . | . | . | / | .
COc1ccc(NC(=O)O[C@H](c2ccc(OC)c(O)c2)[C@@H](CCO)OC)cc1 | . | . | . | / | .
CC(C)(C)[C@@H]1C=C(C(=O)Nc2ccccc2)O[C@H](OCc2ccc(CO)cc2)C1 | . | . | . | . | 97
O=C(C[C@@H]1C[C@@H]2c3cc(NC(=O)Cc4ccncc4)ccc3O[C@@H]2[C@H](CO)O1)NCc1ccc(-c2ccccc2)cc1 | 102.1 | . | . | / | .
CCCC#Cc1ccc([C@H]2[C@@H](CO)N3C(=O)CN(C(=O)NC4CCCC4)C[C@H]23)cc1 | . | . | . | / | /
Cc1cccc(CC(=O)Nc2cccnc2)c1 | . | . | 8.4 | . | .
C[C@@H]1CCCCO[C@@H](CN(C)C(=O)c2ccccc2)[C@H](C)CN([C@@H](C)CO)C(=O)c2cc(NC(=O)Nc3ccc(C(F)(F)F)cc3)ccc2O1 | . | . | . | / | 57[16.7 µM]
Nc1c(S(=O)(=O)c2cccs2)c2nc3ccccc3nc2n1CCc1ccccc1 | / | / | / | / | 81
Cc1ccc(S(=O)(=O)NCCCNS(=O)(=O)c2ccc(C)cc2)cc1 | . | . | 20 | . | .
C[C@@H]1CN([C@H](C)CO)C(=O)Cc2cc(NS(=O)(=O)c3ccccc3)ccc2O[C@@H]1CN(C)CC1CCCCC1 | . | 64.2 | . | / | .
CCCNC(=O)C[C@@H]1C[C@H]2c3cc(NC(=O)Cc4ccncc4)ccc3O[C@H]2[C@@H](CO)O1 | . | . | . | / | 93.3[16.7 µM]
C[C@@H]1CN([C@@H](C)CO)C(=O)Cc2cc(NC(=O)Nc3ccc(F)cc3)ccc2O[C@H]1CN(C)Cc1ccc(Cl)c(Cl)c1 | 105.3 | . | . | / | .
CCO[C@@H]1OC(C(=O)NCc2nc3ccccc3[nH]2)=C[C@H](C2CC2)[C@H]1CCCO | . | . | . | . | .
O=C(Cc1ccc(S(=O)(=O)N2CCOCC2)s1)N1CCN(S(=O)(=O)c2ccc(Cl)cc2)CC1 | . | . | . | . | 69.6
C[C@@H]1CN([C@@H](C)CO)C(=O)c2cc(NS(=O)(=O)c3ccc(F)cc3)ccc2O[C@@H](C)CCCCO[C@H]1CN(C)S(=O)(=O)c1ccc(Cl)cc1 | . | . | . | / | .
COc1cccc(S(=O)(=O)N[C@@H]2C=C[C@@H](CC(=O)NCc3ccccc3)O[C@@H]2CO)c1 | . | . | . | / | .
S=C(NCC1CCCO1)N1CCN(c2nc(-c3ccc(Cl)cc3)cs2)CC1 (centres undefined) | . | . | . | . | 57
Cc1ccc(N(CCC#N)C(=O)CCl)cc1C | ? | 72 | . | . | .
COCC(=O)N1[C@H](CO)[C@H](c2ccccc2)[C@@H]1C#N | . | . | . | / | .
C[C@@H]1CN([C@@H](C)CO)C(=O)c2cc(NS(=O)(=O)c3ccc(Cl)cc3)ccc2O[C@@H](C)CCCCO[C@H]1CN(C)S(=O)(=O)c1ccc(F)cc1 | . | . | . | / | .
N#Cc1c(NC(=O)c2cnn3cccnc23)sc2c1CCCC2 | . | . | . | . | .
Cc1cccc(COCC(CC(C)C)N2CCN(C(=O)c3ccc(C(F)(F)F)cc3)CCC2=O)c1 (centres undefined) | . | . | . | . | 83
COc1ccc(-c2nc(-c3cccc(C)c3)no2)cc1OC | / | . | 10 | . | /
